# Measured values from PubChem BioAssay (NCI).
# This is part of a sample that, as a whole, favours compounds with a hit. Of some 83,000 tested, about 20% had one in any assay.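 Single-concentration screen, 48 h exposure, 96-well plates. Endpoint: percent growth. Below 10 = active.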 Activity calls are given as the source filed them.
# Tested on: SK-MEL-5 melanoma
# Test: NCI-60 one-dose screen, 48 h (100 = growth as untreated, 0 = no growth, -100 = all killed)
# Conditions: 10 µM unless noted
# Procedure: Growth inhibition of the SK-MEL-5 human tumor cell line is measured as a screen for anti-cancer activity. Cells are grown in 96 well plates and exposed to the test compound for 48 hours. Compounds are tested at a single concentration, which is 10^-5 M for most compounds. The reported endpoint is percent growth (GI% or GIPRCNT), where numbers from 0 - 100% represent growth inhibition, and numbers from -100% - 0 represent cell death. For example, a value of 40 represents 60% growth inhibition. A value of 0 means no net growth occurred over the course of the experiment. A value of -40 indicates 40% of cells at the beginning of the experiment died by the end of the experiment. A value of -100 means all cells are dead at the end of the experiment.
# NCI-60 Human Tumor Cell Lines Screen was performed using the standard one-dose NCI protocol, which is described in more detail at https://dtp.cancer.gov/discovery_development/nci-60/default.htm.
# Compounds with GIPRCNT values below 10 were considered active. Activity score was based on GIPRCNT using the following formula: […]
# Score is 0 for GIPRCNT values of 100 or above, 50 for GIPRCNT values of 0, and 100 for GIPRCNT values of -100.
row,Structure (SMILES),growth
1,CCN(CC)c1ccc2c(c1)OC(N)=C(C#N)C2c1cc(OC)c2c(c1)OCO2 (stereo not given),-29.6% (active)
2,COc1ccc2c(c1)c(-c1nc(-c3c[nH]c4ncccc34)cs1)cn2CCN1CCOCC1,25.4% (inactive)
3,C=CCn1cc(C=C2C(=O)N(C)C(=O)N(C)C2=O)c2ccccc21,94.9% (inactive)
4,CC(C)(C)C(=O)OCOP(=O)(NCc1ccccc1)C1CCCN(O)C1=O (stereo not given),31.2% (inactive)
5,O=C1C=C2C(=CCOC2O)O1 (stereo not given),78.7% (inactive)
6,CC(=O)[C@H]1CC[C@H]2[C@@H]3CC[C@H]4C[C@H](N)CC[C@]4(C)[C@H]3CC[C@]12C,62.8% (inactive)
7,N#C[Se]CCN1C(=O)c2ccccc2C1=O,1.73% (active)
8,CCC(O)(CN)c1ccccc1 (stereo not given),98.9% (inactive)
9,N#Cc1c(Br)n(C2OC(CO)C(O)C2O)c2ncnc(N)c12 (stereo not given),95.9% (inactive)
10,C=C1C(=O)O[C@H]2[C@H]1CC/C(COC(=O)C(=O)c1cn(Cc3ccccc3)c3ccccc13)=C\CC[C@@]1(C)O[C@@H]21,-96.6% (active)
11,C/C=C(\C)C(=O)O[C@@H]1C(O)[C@H]2OC(COC(=O)CCC(=O)CCCCCC[C@H](CCCCC)O[C@@H]3OC(C)[C@H](OC(C)=O)C(O)[C@H]3O2)[C@H]1OC(=O)/C=C/c1ccccc1 (stereo not given in full),-79.1% (active)
12,CC1=C(CNO)C2=C(C)C3(CC3)[C@@](C)(O)C(=O)C2=C1,-67.4% (active)
13,COP(=O)(OC)C(O)c1ccc(Cl)cc1 (stereo not given),98.7% (inactive)
14,C[C@]12CC[C@H]3[C@@H](C[C@@H]4SC(Nc5ccccc5)=N[C@@]45CC(O)CC[C@]35C)[C@@H]1CCC2O (stereo not given in full),34.5% (inactive)
15,COC(C(=O)[C@@H](O)[C@@H](C)O)[C@@H]1Cc2cc3cc(O[C@H]4C[C@@H](O[C@H]5C[C@@H](O)[C@H](O)C(C)O5)[C@H](O)C(C)O4)c(C)c(O)c3c(O)c2C(=O)[C@H]1O[C@H]1C[C@@H](O[C@H]2C[C@@H](O[C@H]3C[C@@H](O)[C@@H](O)C(C)O3)[C@@H](O)C(C)O2)[C@H](O)C(C)O1 (stereo not given in full),-49.2% (active)
16,CC(=O)C(c1c(O)c2ccccc2oc1=O)c1cc(=O)oc2c1ccc1ccccc12 (stereo not given),96.5% (inactive)
17,CNC12C3C4C1C1C2C3C41C(=O)N[C@H](C(=O)N(C)[C@H](C[C@@H](OC(C)=O)c1nc(C(=O)N[C@@H](Cc2ccccc2)C[C@H](C)C(=O)OC)cs1)C(C)C)C1CC1 (stereo not given in full),-54.4% (active)
18,CCCCCCCCCCCCCCCCCCOc1ccccc1COP(=O)(O)OOCC[N+](C)(C)C,-72.9% (active)
19,CC(=O)O[C@H]1C(=O)[C@@]2(C)[C@H]([C@H](OC(=O)c3ccccc3)[C@]3(O)C[C@H](OC(=O)[C@H](OC(=O)OC[C@H]4COC(C)(C)O4)[C@@H](NC(=O)c4ccccc4)c4ccccc4)C(C)=C1C3(C)C)[C@]1(OC(C)=O)CO[C@@H]1C[C@@H]2O,18.2% (inactive)
20,CC[C@H](C)[C@H](NC(=O)C12C3C4C1C1C2C3C41NC)C(=O)N(C)[C@H](C[C@@H](OC(C)=O)c1nc(C(=O)N[C@@H](Cc2ccccc2)C[C@H](C)C(=O)OC)cs1)C(C)C (stereo not given in full),3.34% (active)

row,Structure (SMILES),growth
1,CC(=O)OC1C(OC/C2=C/C3[C@@H](C(C)C)CC=C(C)[C@@H]3CC(OC(=O)/C=C/c3cn(C)cn3)[C@]3(C)C=C[C@@]2(O)O3)OCC(O)C1O (stereo not given in full),7.53% (active)
2,CC[C@H](C)[C@H](NC(=O)NC(C)(C)C)C(=O)N(C)[C@H](C[C@@H](OC(C)=O)c1nc(C(=O)N[C@@H](Cc2ccccc2)C[C@H](C)C(=O)OC)cs1)C(C)C,-44.4% (active)
3,Cc1ccc2c(C(C[N+](=O)[O-])c3cccs3)c(-c3ccccc3)[nH]c2c1 (stereo not given),36.3% (inactive)
4,CCn1cnc2c(Nc3cccc(Cl)c3)nc(N[C@@H]3CCCC[C@@H]3N)nc21,-26.5% (active)
5,COC(=O)[C@]12CCC(C)(C)C[C@H]1[C@H]1C(=O)C[C@@H]3[C@@]4(C)C[C@@]5(CC(C)(C)[C@@H]4CC[C@@]3(C)[C@]1(C)CC2)OO[C@@](C)(C(F)(F)F)O5,99.5% (inactive)
6,NC(=O)C(Br)c1ccccc1 (stereo not given),82.9% (inactive)
7,CCOC(=O)N1CC1,101% (inactive)
8,CC(C)(C)C(=O)OCOP(=O)(OCOC(=O)C(C)(C)C)C1CCCN(O)C1=O (stereo not given),-13.5% (active)
9,COc1cc2c(c(OC)c1OC)-c1ccc([O-])c(=O)cc1[C@@H](NC(C)=O)CC2.COc1cc2c(c(OC)c1OC)-c1ccc([O-])c(=O)cc1[C@@H](NC(C)=O)CC2.[Cu+2],19.2% (inactive)
10,C=CC12CCN(CC1)C(C(O)c1ccnc3ccc(OC)cc13)C2 (stereo not given),53.1% (inactive)
11,COc1cc(/C=C\c2cc(OC)c(OC)c(OC)c2)cc(N/C=C\C(=O)c2cc(OC)c(OC)c(OC)c2)c1OC,5.18% (active)
12,COc1ccc(-n2c(C)nc3cc(OC)c(OC)cc3c2=O)cc1OC,104% (inactive)
13,Clc1cccc(N2COOC3(OOC2)C2CC4CC(C2)CC3C4)c1,86.5% (inactive)
14,Cn1cc(-c2csc(-c3cn(CCN4CCOCC4)c4ccc(F)cc34)n2)c2cccnc21,-28.8% (active)
15,CC(=O)O[C@H]1C(=O)[C@@]2(C)[C@H]([C@H](OC(=O)c3ccccc3)[C@]3(O)C[C@H](OC(=O)[C@H](OC(=O)OCC4COC(C)(C)O4)[C@@H](NC(=O)c4ccccc4)c4ccccc4)C(C)=C1C3(C)C)[C@]1(OC(C)=O)CO[C@@H]1C[C@@H]2O (stereo not given in full),44.1% (inactive)
16,O=C1OCCC1Br (stereo not given),103% (inactive)
17,CCCCCCCC(=O)OCC(=O)[C@]1(O)Cc2c(O)c3c(c(O)c2[C@@H](OC2CC(N)C(O)C(C)O2)C1)C(=O)c1c(OC)cccc1C3=O (stereo not given in full),-91.2% (active)
18,O=C(c1ccccc1O)c1[nH]c(Cl)c(Cl)c1-n1c(C(=O)c2ccccc2O)cc(Cl)c1Cl,-77.9% (active)
19,O=C1CCC2(O)[C@@H]3Cc4ccc(O)c5c4[C@]2(CCN3Cc2ccoc2)C1O5 (stereo not given in full),100% (inactive)
20,COc1cc([C@@H]2c3cc4c(cc3[C@H](OC(C)=O)[C@H]3COC(=O)[C@H]23)OCO4)cc(OC)c1OC,-17.6% (active)
